This is an account of results in PubChem BioAssay AID2391 (Southern Research Specialized Biocontainment Screening …, 2010).

Out of some 310,000 compounds screened, about 410 (0.13%) were called active. About 2% were inconclusive and are not listed. How the calls were made is not given here. Not all results are given here. Entries with a potency or affinity are not part of this list.

The assay can be described thus: RSV antiviral activity via CPE protection, HEp-2 cells, primary 10 µM value included (AID 2391). Conditions: RSV-induced CPE inhibition, at 10 µM, stronger effect = higher value.
Turning to `CCOC(=O)C1=C(C)N=c2s/c(=C\c3ccc(OCC(=O)O)cc3)c(=O)n2C1c1ccc(Cl)cc1` (centres undefined), the CPE inhibition was 18.1% (inactive).

Regarding `CCOC(=O)C1=C(C)N=c2s/c(=C\c3ccc(OCC(=O)O)c(OC)c3)c(=O)n2C1c1ccc(OC)cc1` (centres undefined), the CPE inhibition was 2.77% (inactive). Next, `CC1CC(C)CN(S(=O)(=O)c2ccc(C(=O)OCC(=O)NCCN3C(=O)CSC3=O)cc2)C1` (centres undefined): 0.02% (inactive).

In the case of `Cc1nnc(SCC(=O)N(C2CCCCC2)C2CCS(=O)(=O)C2)n1N` (centres undefined), the CPE inhibition is -1.53% (inactive). Turning to `O=C(CSc1nc2ccccc2o1)N1CCCC1`, the CPE inhibition is -0.37% (inactive). In the case of `COC(=O)C1=C(C)N(Cc2ccco2)C(=O)N[C@@H]1c1ccc(Br)cc1`, the CPE inhibition was 0.6% (inactive).

As to `COC(=O)C1=C(C)N(Cc2ccco2)C(=O)N[C@@H]1c1ccco1`, the CPE inhibition is 0.83% (inactive). Turning to `COC(=O)C1=C(C)N(Cc2ccco2)C(=O)N[C@@H]1c1cccc(C(F)(F)F)c1`, the CPE inhibition is 4.06% (inactive).

For `COC(=O)C1=C(C)N(CC2CC2)C(=O)N[C@H]1c1ccc(Br)cc1`, the CPE inhibition was 27% (inactive). Regarding `COC(=O)C1=C(C)N(Cc2ccco2)C(=O)N[C@@H]1c1ccccc1`, the CPE inhibition is 2.19% (inactive).

Consider `CCN1C(=O)N[C@@H](c2cccc(C(F)(F)F)c2)C(C(=O)OC)=C1C`, for which the CPE inhibition is -0.08% (inactive). Consider `CCOCCOC(=O)C1=C(C)Nc2ccc(C)cc2S1`, for which the CPE inhibition is 2.03% (inactive).

Turning to `CN(C(=O)COC(=O)c1cc(S(=O)(=O)N2CCOCC2)ccc1Cl)C1CCS(=O)(=O)C1` (centres undefined), the CPE inhibition was -1.51% (inactive). Take `CCn1nnnc1-c1ccc(OC)c(S(=O)(=O)Nc2ccc(C(=O)OC)cc2)c1`: the CPE inhibition was 1.29% (inactive). For the molecule `Cc1ccc(CC(=O)NCC2CCCCC2)cc1`, the CPE inhibition was 0.51% (inactive). Next, `Cc1ccsc1CNC1C2CC3CC(C2)CC1C3` (centres undefined): -1.39% (inactive). Turning to `CC(C)c1ccc(/C=C(\NC(=O)c2ccccc2)C(=O)NCCCN2CCOCC2)cc1`, the CPE inhibition was 0.11% (inactive). Regarding `Cc1ccc(C(=O)N/C(=C\c2ccc(Cl)cc2)C(=O)NCCN2CCOCC2)cc1`, the CPE inhibition was 0.95% (inactive).

For `CC(C)c1ccc(/C=C(\NC(=O)c2ccccc2)C(=O)NCCN2CCOCC2)cc1`, the CPE inhibition is 0.84% (inactive). As to `Cc1ccc(C(=O)N/C(=C\c2ccc(Cl)cc2)C(=O)NCCCN2CCOCC2)cc1`, the CPE inhibition was 2.02% (inactive). With `N#C/C(=C\c1ccc(OCc2ccc(C(=O)O)cc2)cc1)C(=O)NCc1ccccc1`, the CPE inhibition is 1.49% (inactive). As to `CCOc1ncccc1C(=O)N(C)CC(=O)Nc1ccccc1SC`, the CPE inhibition was 1.11% (inactive).

As for `Clc1ccc(Sc2cc(Cl)c(-c3ccccc3)nn2)cc1`, the CPE inhibition was 4.99% (inactive). Next, `O=C(C1=COCCO1)N1CCN(S(=O)(=O)c2cccc(F)c2)CC1`: 1.49% (inactive).
